Laboratory results from PubChem BioAssay.
For some assays here: Measured potencies and affinities stand elsewhere. The source made the active and inactive calls.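 Rule for the calls, unless noted: active = signal rise over 3 SD above mean of control wells given weak agonist, in both repeats and first screen; inactive = the rest.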

Assays:
[1] = test system: TRPC4 beta (transient receptor potential cation channel C4), mouse; experiment: TRPC4 cation channel opening, retest – cell-based, Fluo4 calcium, HEK293 TRPC4beta/mu-opioid, duplicates, 10 µM, confirmation (AID 2426;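 active = fluorescence ratio normalized to control raised more than 50% in primary screen plus both repeat runs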); details: Fluo4 calcium fluorescence, at 10 µM; hits give high values
[2] = test system: transient receptor potential cation channel C4 beta (TRPC4), mouse; experiment: TRPC4 cation channel opening, second retest – cell-based, second round, Fluo4, HEK293 TRPC4beta/mu-opioid, 1 µM, confirmation (AID 2461;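 active = primary screen active and over 50% activation in each of two duplicate runs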); details: Fluo4 calcium fluorescence, at 1 µM; hits give high values
[3] = test system: TRPC4 (transient receptor potential cation channel C4 beta), mouse; experiment: potentiation of DAMGO EC20 TRPC4 response – cell-based, second round, Fluo-4, HEK293 TRPC4beta/mu-opioid, 1 µM, confirmation (AID 2554;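 active = primary screen hit whose fluorescence ratio, in both repeats, exceeds the weak agonist control mean by 3 SD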); details: DAMGO EC20, Fluo-4 calcium flux, at 1 µM; hits give high values
[4] = test system: TRPC4 beta (transient receptor potential cation channel C4), mouse; experiment: potentiation of DAMGO EC20 TRPC4 response – cell-based, Fluo-4, HEK293 TRPC4beta/mu-opioid, confirmation (AID 2555;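 active = primary screen hit whose calcium fluorescence ratio, in both repeats, exceeds the weak agonist control mean by 3 SD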); details: DAMGO EC20, Fluo-4 calcium flux, at 10 µM; hits give high values
[5] = target: Short transient receptor potential channel 4 (Mus musculus) (UniProt Q9QUQ5); experiment: blockers of DAMGO-evoked TRPC4 calcium flux – cell-based, Fluo4, HEK293 TRPC4beta/mu-opioid, confirmation (AID 2636;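 active = calcium signal cut by more than 3 SD below the full-agonist control yet still positive, in both repeats and the earlier primary screen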); details: at 10 µM; hits give high values
[6] = target: Short transient receptor potential channel 4 (Mus musculus) (UniProt Q9QUQ5); experiment: blockers of DAMGO-evoked TRPC4 calcium flux – cell-based, second round, Fluo4, HEK293 TRPC4beta/mu-opioid, 1 µM, confirmation (AID 2637;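 active = calcium signal ratio cut to more than 3 SD under the fully stimulated control mean yet still positive, in both repeats and the primary screen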;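 for inhibition: percent of integrated ratio relative to wells lacking test compound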); details: at 1 µM; hits give high values
[7] = target: Short transient receptor potential channel 4 (Mus musculus) (UniProt Q9QUQ5); experiment: calcium entry via TRPC4 opening agents – cell-based, HEK293 TRPC4/mu-opioid, Fluo-4 calcium, dose response (AID 434937;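 active = primary screen activator hit with a dose response curve and TRPC4 channel activation at any tested dose; inactive = no activation, no dose response, or not a primary hit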)
[8] = target: Short transient receptor potential channel 4 (Mus musculus) (UniProt Q9QUQ5); experiment: potentiation of DAMGO-evoked TRPC4 calcium signal – cell-based, HEK293 TRPC4/mu-opioid, Fluo-4 calcium, EC20 DAMGO, dose response (AID 434941;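 active = earlier screen potentiator hit that boosts the TRPC4 ion channel at some dose, with a dose response; inactive = no potentiation, no dose response, or not a prior hit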;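 note: calcium entry triggered by an EC20 dose of DAMGO at the co-expressed mu-opioid receptor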)
[9] = target: Short transient receptor potential channel 6 (Mus musculus) (UniProt Q61143); experiment: TRPC6 blockade by TRPC4 inhibitor hits – cell-based, HEK293, membrane potential dye, duplicate, selectivity assay for TRPC4 inhibitor project, confirmation (AID 434948;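 active = active in primary screen and both duplicates, each dropping signal beyond three positive-control SD with fluorescence still positive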); details: HEK293 TRPC6, membrane potential dye fluorescence, at 10 µM, stimulated with maximal-effect acetylcholine; hits give high values
[10] = target: Short transient receptor potential channel 6 (Mus musculus) (UniProt Q61143); experiment: TRPC6 opening by TRPC4 activator hits – cell-based, HEK293, membrane potential dye, duplicate, selectivity assay for TRPC4 activator project, confirmation (AID 434950;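 active = membrane potential signal rise above negative control mean plus 3 SD in both duplicates, also active in the earlier TRPC4 screen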); details: HEK293 TRPC6, membrane potential fluorescence, at 10 µM; activation: hits give high values; outcome: activation
[11] = target: Short transient receptor potential channel 6 (Mus musculus) (UniProt Q61143); experiment: positive modulators of mouse TRPC6 channel – HEK293 cells, membrane potential dye, duplicate, selectivity assay for TRPC4 potentiator project, confirmation (AID 434952;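 active = compound raising the membrane signal above positive-control mean plus 3 SD in both repeats, and a primary screen hit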); details: HEK293 TRPC6, membrane potential dye fluorescence, at 10 µM, maximal acetylcholine added after compound; hits give high values
[12] = target: Short transient receptor potential channel 4 (Mus musculus) (UniProt Q9QUQ5); experiment: calcium flux activators in TRPC4/5HT1a cells, counter-screen for TRPC4 activator project, cell-based, second counter screen, HEK293 TRPC4/5HT1a, Fluo-4 (AID 434977;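 active = calcium signal rise above buffer-control mean plus 5 SD in both duplicates, and also a hit in the primary screen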); details: Fluo-4 calcium flux, at 10 µM; hits give high values
[13] = serotonin-gated TRPC4 signal block – cell-based, second counter screen, HEK293 TRPC4/5HT1a, Fluo-4, counter-screen for TRPC4 inhibitor project, confirmation (AID 434978;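 active = primary screen active whose calcium signal fell more than 3 SD beyond the full-serotonin control mean in both duplicate plates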;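 for outcome: serotonin given first at submaximal then at maximal dose after compound preincubation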); details: Fluo-4 calcium flux, at 10 µM, serotonin added to trigger calcium flux; hits give high values
[14] = test system: TRPC4 (mouse), co-expressed with 5HT1a in HEK293; experiment: enhancement of serotonin-evoked TRPC4 response – cell-based, second counter screen, HEK293 TRPC4/5HT1a, Fluo-4, counter-screen for TRPC4 potentiator project, confirmation (AID 434979); details: Fluo-4 calcium flux, at 10 µM, serotonin added at its EC20 dose; hits give high values
[15] = nonspecific calcium rise without TRPC4 – cell-based, HEK293 mu-opioid receptor line, counter-screen for TRPC4 activator project, confirmation (AID 449723;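 active = hit in primary screen, with calcium signal over 5 SD above buffer well mean in both duplicates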;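 note: counter screen cells carry the mu-opioid receptor alone and lack TRPC4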); details: HEK293 mu-opioid cells, Fluo-4 calcium fluorescence, at 10 µM; hits give high values
[16] = nonspecific potentiation of DAMGO calcium response – cell-based, HEK293 mu-opioid receptor line, counter-screen for TRPC4 allosteric potentiator project, confirmation (AID 449724;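 active = calcium signal rise more than 3 SD above the low-dose agonist control mean, in both duplicate plates and the primary screen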); details: HEK293 mu-opioid receptor cells, Fluo-4 calcium flux, at 10 µM, compound added before EC20 DAMGO stimulus; hits give high values

Chain of Short transient receptor potential channel 4 (Mus musculus) (Q9QUQ5 whole entry, looked up): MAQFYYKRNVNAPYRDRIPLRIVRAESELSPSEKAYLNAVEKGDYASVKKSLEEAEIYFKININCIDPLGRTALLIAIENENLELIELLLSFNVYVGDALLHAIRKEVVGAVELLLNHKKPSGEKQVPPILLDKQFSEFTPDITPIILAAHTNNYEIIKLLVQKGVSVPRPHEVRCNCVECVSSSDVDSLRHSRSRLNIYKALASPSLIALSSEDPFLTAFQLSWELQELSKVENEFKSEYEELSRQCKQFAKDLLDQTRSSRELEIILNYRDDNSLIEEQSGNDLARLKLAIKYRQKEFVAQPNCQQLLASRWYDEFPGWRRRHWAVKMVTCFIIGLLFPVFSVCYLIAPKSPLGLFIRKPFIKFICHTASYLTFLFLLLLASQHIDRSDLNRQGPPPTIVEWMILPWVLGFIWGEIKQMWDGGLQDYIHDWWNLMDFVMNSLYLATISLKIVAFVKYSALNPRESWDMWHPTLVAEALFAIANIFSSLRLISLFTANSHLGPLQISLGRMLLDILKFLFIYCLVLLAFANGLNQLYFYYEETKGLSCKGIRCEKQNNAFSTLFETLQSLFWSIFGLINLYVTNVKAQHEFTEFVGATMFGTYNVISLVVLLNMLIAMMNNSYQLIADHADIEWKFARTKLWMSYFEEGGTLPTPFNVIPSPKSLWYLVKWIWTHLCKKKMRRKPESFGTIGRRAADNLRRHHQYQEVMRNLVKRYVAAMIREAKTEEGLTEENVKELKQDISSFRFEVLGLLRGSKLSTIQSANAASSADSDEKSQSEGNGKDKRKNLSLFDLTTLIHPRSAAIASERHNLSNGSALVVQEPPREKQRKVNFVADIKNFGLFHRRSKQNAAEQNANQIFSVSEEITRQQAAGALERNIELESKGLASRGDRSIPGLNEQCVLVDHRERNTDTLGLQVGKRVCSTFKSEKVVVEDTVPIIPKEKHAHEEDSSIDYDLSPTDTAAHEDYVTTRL
Chain of Short transient receptor potential channel 6 (Mus musculus) (Q61143 whole entry, looked up): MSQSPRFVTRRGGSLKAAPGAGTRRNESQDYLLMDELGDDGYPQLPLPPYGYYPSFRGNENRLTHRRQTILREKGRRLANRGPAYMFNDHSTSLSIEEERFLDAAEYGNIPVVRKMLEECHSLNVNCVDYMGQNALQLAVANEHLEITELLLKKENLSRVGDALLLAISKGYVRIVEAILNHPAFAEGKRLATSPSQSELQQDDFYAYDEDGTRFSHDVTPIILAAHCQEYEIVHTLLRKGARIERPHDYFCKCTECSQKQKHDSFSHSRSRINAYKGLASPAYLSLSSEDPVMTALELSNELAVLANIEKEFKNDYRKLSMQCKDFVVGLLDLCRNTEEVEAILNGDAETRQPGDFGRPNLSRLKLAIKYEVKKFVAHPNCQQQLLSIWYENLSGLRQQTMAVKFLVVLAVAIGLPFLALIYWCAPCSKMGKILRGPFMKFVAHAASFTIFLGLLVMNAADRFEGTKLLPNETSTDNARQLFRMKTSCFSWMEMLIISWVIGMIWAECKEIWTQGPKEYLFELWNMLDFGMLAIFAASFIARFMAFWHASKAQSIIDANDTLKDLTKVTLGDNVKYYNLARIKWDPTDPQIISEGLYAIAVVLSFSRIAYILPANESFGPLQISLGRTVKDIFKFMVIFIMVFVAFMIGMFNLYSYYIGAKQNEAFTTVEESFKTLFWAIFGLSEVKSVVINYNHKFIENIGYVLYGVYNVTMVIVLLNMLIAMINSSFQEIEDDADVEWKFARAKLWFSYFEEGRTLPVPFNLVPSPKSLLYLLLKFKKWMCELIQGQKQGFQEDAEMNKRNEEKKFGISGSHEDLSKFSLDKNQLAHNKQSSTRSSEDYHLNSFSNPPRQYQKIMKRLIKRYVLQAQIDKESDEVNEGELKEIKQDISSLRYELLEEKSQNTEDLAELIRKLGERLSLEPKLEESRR

NS(=O)(=O)c1ccc(CCNCc2ccccc2OCc2ccc(F)cc2)cc1
outcome [1]: inactive | outcome [2]: inactive | outcome [3]: inactive | outcome [4]: inactive | inhibition [5]: 91% (active) | inhibition [6]: 55% (active) | outcome [7]: inactive | outcome [8]: inactive | outcome [9]: inactive | outcome [10]: inactive | outcome [11]: inactive | outcome [12]: inactive | inhibition [13]: 24.6% (active) | outcome [14]: inactive | outcome [15]: inactive | outcome [16]: inactive

Cc1cccc(N2CCN(Cc3ccoc3)CC2)c1C
outcome [1]: inactive | outcome [2]: inactive | outcome [3]: inactive | outcome [4]: inactive | inhibition [5]: 72% (active) | outcome [6]: inactive | outcome [7]: inactive | outcome [8]: inactive | outcome [9]: inactive | outcome [10]: inactive | outcome [11]: inactive | outcome [12]: inactive | inhibition [13]: 25.2% (active) | outcome [14]: inactive | outcome [15]: inactive | outcome [16]: inactive

Cc1nc(Cl)nc(N(C)c2ccccc2)c1[N+](=O)[O-]
outcome [1]: inactive | outcome [2]: inactive | outcome [3]: inactive | outcome [4]: inactive | inhibition [5]: 97% (active) | inhibition [6]: 49% (active) | outcome [7]: inactive | outcome [8]: inactive | outcome [9]: inactive | outcome [10]: inactive | outcome [11]: inactive | outcome [12]: inactive | inhibition [13]: 43.6% (active) | outcome [14]: inactive | outcome [15]: inactive | outcome [16]: inactive

CCOc1c(Cl)cc(CNCC(O)c2ccccc2)cc1OC (centres undefined)
outcome [1]: inactive | outcome [2]: inactive | outcome [3]: inactive | outcome [4]: inactive | inhibition [5]: 86% (active) | outcome [6]: inactive | outcome [7]: inactive | outcome [8]: inactive | outcome [9]: inactive | outcome [10]: inactive | outcome [11]: inactive | outcome [12]: inactive | outcome [13]: inactive | outcome [14]: inactive | outcome [15]: inactive | outcome [16]: inactive

CCCCC(CC)c1nnc(NC(=O)c2cccs2)s1 (centres undefined)
outcome [1]: inactive | outcome [2]: inactive | outcome [3]: inactive | outcome [4]: inactive | inhibition [5]: 90% (active) | outcome [6]: inactive | outcome [7]: inactive | outcome [8]: inactive | outcome [9]: inactive | outcome [10]: inactive | outcome [11]: inactive | outcome [12]: inactive | inhibition [13]: 40.9% (active) | outcome [14]: inactive | outcome [15]: inactive | outcome [16]: inactive

CC(C)c1nc(CNC(=O)CC2C(=O)NCCN2Cc2ccc(F)cc2Cl)cs1 (centres undefined)
outcome [1]: inactive | outcome [2]: inactive | outcome [3]: inactive | outcome [4]: inactive | inhibition [5]: 92% (active) | outcome [6]: inactive | outcome [7]: inactive | outcome [8]: inactive | outcome [9]: inactive | outcome [10]: inactive | outcome [11]: inactive | outcome [12]: inactive | outcome [13]: inactive | outcome [14]: inactive | outcome [15]: inactive | outcome [16]: inactive

CN1CCN(Cc2cn[nH]c2-c2ccc(F)cc2F)[C@@H](c2ccccc2)C1
outcome [1]: inactive | outcome [2]: inactive | outcome [3]: inactive | outcome [4]: inactive | outcome [5]: inactive | outcome [6]: inactive | outcome [7]: inactive | outcome [8]: inactive | outcome [9]: inactive | outcome [10]: inactive | outcome [11]: inactive | outcome [12]: inactive | outcome [13]: inactive | outcome [14]: inactive | outcome [15]: inactive | outcome [16]: inactive

CCN(CC)c1nc2ccccc2c(N)c1-c1ccccc1
outcome [1]: inactive | outcome [2]: inactive | outcome [3]: inactive | outcome [4]: inactive | inhibition [5]: 89% (active) | outcome [6]: inactive | outcome [7]: inactive | outcome [8]: inactive | inhibition [9]: 37.5% (active) | outcome [10]: inactive | outcome [11]: inactive | outcome [12]: inactive | inhibition [13]: 33.1% (active) | outcome [14]: inactive | outcome [15]: inactive | outcome [16]: inactive

CCCc1nc(SC2CCCC2)c2c(=O)n(C)c(=O)n(C)c2n1
outcome [1]: inactive | outcome [2]: inactive | outcome [3]: inactive | outcome [4]: inactive | outcome [5]: inactive | outcome [6]: inactive | outcome [7]: inactive | outcome [8]: inactive | outcome [9]: inactive | outcome [10]: inactive | outcome [11]: inactive | outcome [12]: inactive | inhibition [13]: 39.1% (active) | outcome [14]: inactive | outcome [15]: inactive | outcome [16]: inactive

CCCCNCc1cc(Cl)c(OCCC)c(OCC)c1
outcome [1]: inactive | outcome [2]: inactive | outcome [3]: inactive | outcome [4]: inactive | inhibition [5]: 86% (active) | outcome [6]: inactive | outcome [7]: inactive | outcome [8]: inactive | outcome [9]: inactive | outcome [10]: inactive | outcome [11]: inactive | outcome [12]: inactive | outcome [13]: inactive | outcome [14]: inactive | outcome [15]: inactive | outcome [16]: inactive

O=C(C[N+]1(CC#Cc2ccccc2)CCCCC1)c1ccc(Cl)cc1
outcome [1]: inactive | outcome [2]: inactive | outcome [3]: inactive | outcome [4]: inactive | inhibition [5]: 86% (active) | outcome [6]: inactive | outcome [7]: inactive | outcome [8]: inactive | outcome [9]: inactive | outcome [10]: inactive | outcome [11]: inactive | outcome [12]: inactive | inhibition [13]: 40.2% (active) | outcome [14]: inactive | outcome [15]: inactive | outcome [16]: inactive

O=[N+]([O-])c1ccc(CN2CCN(Cc3c[nH]c4ccccc34)CC2)cc1
outcome [1]: inactive | outcome [2]: inactive | outcome [3]: inactive | outcome [4]: inactive | inhibition [5]: 83% (active) | outcome [6]: inactive | outcome [7]: inactive | outcome [8]: inactive | outcome [9]: inactive | outcome [10]: inactive | outcome [11]: inactive | outcome [12]: inactive | inhibition [13]: 28.9% (active) | outcome [14]: inactive | outcome [15]: inactive | outcome [16]: inactive

OC1(c2cccs2)CN(c2ccc(Cl)cc2)C2=[N+]1CCCC2 (centres undefined)
outcome [1]: inactive | outcome [2]: inactive | outcome [3]: inactive | outcome [4]: inactive | inhibition [5]: 72% (active) | outcome [6]: inactive | outcome [7]: inactive | outcome [8]: inactive | outcome [9]: inactive | outcome [10]: inactive | outcome [11]: inactive | outcome [12]: inactive | inhibition [13]: 35.1% (active) | outcome [14]: inactive | outcome [15]: inactive | outcome [16]: inactive

CCCn1c(NC(=O)c2cccc(S(=O)(=O)N3CCCC3)c2)nc2ccccc21
outcome [1]: inactive | outcome [2]: inactive | potentiation [3]: 11% (active) | potentiation [4]: 64% (active) | inhibition [5]: 87% (active) | outcome [6]: inactive | outcome [7]: inactive | outcome [8]: inactive | outcome [9]: inactive | outcome [10]: inactive | outcome [11]: inactive | outcome [12]: inactive | outcome [13]: inactive | potentiation [14]: 24.4% (active) | outcome [15]: inactive | outcome [16]: inactive
